From PubChem
Many of the other results were omitted from the sample, so hits are more common in it than they were.
Pf apPOL block = Pf-apPOL inhibitors, biochemical, fluorescence. Recombinant Pf-apPOL, molecular beacon fluorescence, 1.5 h. AID 1794808, 2022. 210,000 tested, 0.25% active. inhibition, % at 10 µM. Plasmodium falciparum apicoplast DNA polymerase (apPOL)
mHTT-CaM PPI inh = mutant huntingtin-calmodulin interaction inhibitors – biochemical, AlphaScreen, primary screen. P42858. AlphaScreen His-mHTT/GST-CaM binding, luminescence. inhibition, % at 15 µM. 190,000 tested, 3.6% active;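 also: 0% = both proteins with DMSO and 100% = one protein alone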
Active calls of the source: *; · = not tested or not shown; ! = not active in a repeat. Rule as the data show it: active = inhibition above about 50%; inactive = the rest.

SMILES	Pf apPOL block	mHTT-CaM PPI inh
CCOC(=O)c1ccc(NC(=O)c2nc(C)n(C3CCN(C(C)=O)CC3)c2C)cc1	-5	30
COc1ccc(C(=O)Nc2ccc(-c3cc4ccccc4oc3=O)c(C)c2)cc1[N+](=O)[O-]	-7	1
Cc1ccc2c(NCc3ccccc3)c(-c3nc(C4CC4)no3)cnc2n1	-2	-5
COc1cc(C2CC(=O)Nc3n[nH]c(-c4ccc(Cl)cc4)c32)cc(OC)c1OC (centres undefined)	1	100*
C[C@H]1C(c2ccccc2)=NN(c2ccccc2)[C@@H]1CO	-5	15
CCN(CC)C(=O)CN1C(=O)C(=O)c2ccccc21	4	0
COc1ccc(S(=O)(=O)Nc2ccccc2NS(=O)(=O)c2ccc(OC)cc2)cc1	3	6
C=CCc1ccccc1OCC(O)CN1CCN(c2ccccc2OC)CC1 (centres undefined)	-8	43
COc1ccc(CN2CCN(C(=O)c3c[nH]c4ccccc34)CC2)cn1	-1	-3
Cn1cc(C(c2ccc([N+](=O)[O-])o2)c2cn(C)c3ccccc23)c2ccccc21	0	65*
O=C(NCCSc1c[nH]c2ccccc12)c1ccc(Cl)cc1	-3	8
Nc1ccc2c(c1)/C(=C/c1ccccc1)c1ccccc1-2	-1	100*
CCCCCCSc1ncn[nH]1	-6	·
O=C1C(Nc2cccc(I)c2)=C(N2CCOCC2)C(=O)c2ccccc21	20	86*
CCN(CC)C(=O)Oc1ccc2c(c1)OC(=CC=Cc1ccccc1)C2=O	-4	14
CCCOc1ccc(CN2CCCC2c2cc(C)no2)cc1OC (centres undefined)	-8	12
N#CC1=C(N)Oc2n[nH]c(-c3ccc(F)cc3)c2C1c1cccc(F)c1 (centres undefined)	-4	12
Cc1ccccc1-n1nc2c(c1NC(=O)c1ccc3c(c1)OCO3)CS(=O)C2 (centres undefined)	-6	-3
COc1ccccc1N1CCN(C(=O)CCC(=O)N2CCN(c3ccccc3OC)CC2)CC1	1	-2
O=C(Nc1cccc(Cl)c1Cl)c1c(F)cccc1F	-2	·
O=C(Cc1c(C(=O)O)[nH]c2ccc(Cl)cc12)NC1CC1	-12	-2
Cc1cccc(NC(=O)COc2ccc(Br)cc2)n1	-1	-20
Cc1ccc(C)c(N2CCN(C(=O)c3c(C)sc4ccn(C)c(=O)c34)CC2)c1	0	92*
Cn1c(C(=O)N2CCCCC2)cc2c1CCN(Cc1cccc(F)c1)C2	-6	33
O=C1/C(=C/c2cc(Br)cc([N+](=O)[O-])c2O)Sc2ccccc21	20	45
SMILES	Pf apPOL block	mHTT-CaM PPI inh
Cc1ccc(C2=NC3(CCNCC3)NC(c3cc(Cl)ccc3O)C2)cc1C (centres undefined)	0	10
COc1ccc(C2=NN(CC(=O)N3CCC4(CC3)OCCO4)C(=O)CC2)cc1	-14	3
COc1ccccc1Nc1nc(-c2ccncc2)cs1	1	11
CCc1ccc2c(c1)C(=O)C(=O)N2	-4	21
O=S(=O)(c1ccccc1)N1N=C(c2cccs2)CC1c1ccc(Br)cc1 (centres undefined)	-54	-4
COCCNC(=O)C1CCN(c2nccnc2Sc2ccccc2)CC1	-4	-6
COCCCNC(=O)C1CCN(c2nnc3ccc(C(F)(F)F)cn23)CC1	-4	-4
COc1cc(/C=C2\C(=O)N(c3ccc(C(=O)O)cc3)N=C2C(F)(F)F)ccc1OCC(C)C	0	74*
O=S(=O)(c1ccc(-c2csc(=Nc3ccc(Cl)cc3)n2CCCO)cc1)N1CCCC1	-12	55*
COc1cc(OC)c(CNc2ccc3cn[nH]c3c2)cc1Br	-3	55*
COCC(=O)Nc1cc(OC)ccc1OC	-9	3
COC(=O)c1cc(OCc2ccc(F)cc2)c2cc(F)ccc2n1	-6	-4
O=C1C(=CC=Cc2ccco2)Oc2cc(O)ccc21	51*	58*!
Cc1ccc(C(=O)Sc2n[nH]c(=O)[nH]c2=O)cc1	12	98*
Cc1ccc([N+](=O)[O-])c2c3c([nH]c12)C(=O)CCC3	83*	12
Cc1ccc(C2=NNC3(S2)C(=O)Nc2ccc(C)cc23)cc1 (centres undefined)	0	100*
Cc1ccc(NC(=O)NC2CCN(c3ccccc3)C2=O)cc1Cl (centres undefined)	-1	-12
N#Cc1c(N)nc(SCC(=O)c2ccc(Br)cc2)c(C#N)c1-c1ccc(O)cc1	-1	78*!
